# Measured values taken from the supplement of paper PMC10503962.
# System: Trichuris muris adult worms
# Experiment: mean motility score (Paragon pixel variance) of adult worms (arbitrary units); higher = more motile worms, i.e. less anthelmintic effect; extreme values may be limits of the assay
# Conditions: 100 µM; 24 h
# Summary of the method: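 In 96-well plates, one adult Trichuris muris worm from infected NOD SCID mice went into each well with 100 μL RPMI-1640, antibiotics and drug at 100 μM (1% v/v DMSO). After 24 h at 37°C and 5% CO2, the plates were filmed on an automated phenotyping platform. Paragon pixel-variance analysis gave the motility score, which was averaged across replicate wells.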
row,Compound,mean motility score
1,CC(=O)Oc1cc(C(C)C)c(OCCN(C)C)cc1C.Cl [moxisylyte hydrochloride],1780
2,CCOC(=O)Nc1ccc2c(c1)N(C(=O)CCN1CCOCC1)c1ccccc1S2.Cl [moricizine hydrochloride],5
3,C[C@@H](Oc1cc(-c2cnn(C3CCNCC3)c2)cnc1N)c1c(Cl)ccc(F)c1Cl [crizotinib],284
4,CC(=O)O[C@]1(C(C)=O)CC[C@H]2[C@@H]3C=C(Cl)C4=CC(=O)CC[C@]4(C)[C@H]3CC[C@@]21C [chlormadinone acetate],2750
5,CS(=O)(=O)c1cccc(C[C@H](NC(=O)c2c(Cl)cc3c(c2Cl)CCN(C(=O)c2ccc4ccoc4c2)C3)C(=O)O)c1 [lifitegrast],3490
6,C#CCN(C)Cc1ccccc1 [pargyline],2290
7,CN(C(=O)CN(CCO)CC(=O)N(C)C(C)(C)Cc1ccccc1)C(C)(C)Cc1ccccc1 [oxethazaine],184
8,OCc1ccccc1 [benzyl alcohol],2390
9,O=C(CCCN1CCC(O)(c2ccc(Cl)cc2)CC1)c1ccc(F)cc1 [haloperidol],2820
10,CS(=O)(=O)Nc1ccc([N+](=O)[O-])cc1Oc1ccccc1 [nimesulide],1.33
11,CCC(C)n1ncn(-c2ccc(N3CCN(c4ccc(OC[C@H]5CO[C@](Cn6cncn6)(c6ccc(Cl)cc6Cl)O5)cc4)CC3)cc2)c1=O (some centres not stated) [itraconazole],1700
12,CCOC(=O)[C@H](CCc1ccccc1)N[C@@H](C)C(=O)N1[C@H](C(=O)O)C[C@@H]2CCC[C@@H]21 [ramipril],3060
13,CCCc1cc(C(N)=S)ccn1 [protionamide],2460
14,CC(C)NCC(O)c1ccc(NS(C)(=O)=O)cc1.Cl (configuration not stated) [sotalol hydrochloride],2900
15,CS(=O)(=O)OCCCCOS(C)(=O)=O [busulfan],3180
16,CC(C)(C)c1ccc(C(O)CCCN2CCC(C(O)(c3ccccc3)c3ccccc3)CC2)cc1 (configuration not stated) [terfenadine],1
17,CC(C)O [isopropyl alcohol],2760
18,CCCCCCCCCC(=O)OC1(c2ccc(Cl)cc2)CCN(CCCC(=O)c2ccc(F)cc2)CC1 [haloperidol decanoate],4450
19,COc1ccc(CCN(C)CCCC(C#N)(c2ccc(OC)c(OC)c2)C(C)C)cc1OC (configuration not stated) [verapamil],3440

row,Compound,mean motility score
1,CNC[C@H](O)c1ccc(O)c(O)c1 [epinephrine],3270
2,CNCCCN1c2ccccc2CCc2ccccc21 [desipramine],1090
3,CC/C=C\C/C=C\C/C=C\C/C=C\C/C=C\C/C=C\CCC(=O)O [doconexent],4100
4,Cc1c(C)c2c(c(C)c1O)CC[C@@](C)(CCC[C@H](C)CCC[C@H](C)CCCC(C)C)O2 [vitamin E],2950
5,Cc1cc(CC(=O)[O-])n(C)c1C(=O)c1ccc(Cl)cc1.[Na+] [zomepirac sodium],2840
6,O=C(CCCN1CC=C(n2c(O)nc3ccccc32)CC1)c1ccc(F)cc1 [droperidol],2120
7,O=c1oc2ccccc2c(O)c1Cc1c(O)c2ccccc2oc1=O [dicumarol],0
8,CCCCc1nc(Cl)c(CO)n1Cc1ccc(-c2ccccc2-c2nn[nH]n2)cc1 [losartan],3650
9,Cc1oncc1C(=O)Nc1ccc(C(F)(F)F)cc1 [leflunomide],2250
10,O=C(O)c1cc(-c2ccc(F)cc2F)ccc1O [diflunisal],1040
11,CNCc1ccc(-c2[nH]c3cc(F)cc4c3c2CCNC4=O)cc1 [rucaparib],1130
12,CCN(CC)CCOC(=O)c1ccc(N)cc1.Cl [procaine hydrochloride],3750
13,N[C@@H](CCC(=O)O)C(=O)O [L-glutamate],3930
14,O=C(c1ccccc1)c1ccc2n1CCC2C(=O)O (configuration not stated) [ketorolac],2460
15,CC[N+](C)(C)c1cccc(O)c1.[Cl-] [edrophonium chloride],2890
16,Clc1cc(Cl)c(OCC#CI)cc1Cl [haloprogin],2180
17,C[C@H](Cc1cc2c(c(C(N)=O)c1)N(CCCO)CC2)NCCOc1ccccc1OCC(F)(F)F [silodosin],3810
18,CCOC(=O)[C@H](CCc1ccccc1)N[C@@H](C)C(=O)N1Cc2ccccc2C[C@H]1C(=O)O.Cl [quinapril hydrochloride],4700
